The source of these data is PubChem BioAssay (EPA / NIEHS).

Where “and” joins values, the source holds several entries; their conditions need not be identical. Equal entries are not always repeated. Inconclusive results are not listed. Calls of active or inactive are those of the source. The calls were made as follows: active = hit-call score of the fitted dose curve at least 0.9, where 1 is the maximum; inconclusive = response in the unintended direction; inactive = score below 0.9.

The target in assay [1] is human Protein Tyrosine Phosphatase Receptor Type B (PTPRB), PTPRB (gene 5787) (UniProt P23467). As to the kind of experiment: NVS_ENZ_hPTPRB: NovaScreen (NVS) Enzymatic Assay for human Protein Tyrosine Phosphatase Receptor Type B (PTPRB) (AID 2283211). An outline of the steps: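 Recombinant human PTPRB with a fluorescent substrate, product separated by electrophoretic mobility shift; read 1 h after dosing. Primary screen in duplicate at 25 uM; actives then retested in concentration series; loss of signal versus DMSO.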

Assay [2] has as its target human Protein Tyrosine Phosphatase Receptor Type F (PTPRF), PTPRF (gene 5792) (UniProt P10586). As to the kind of experiment: NVS_ENZ_hPTPRF: NovaScreen (NVS) Enzymatic Assay for human Protein Tyrosine Phosphatase Receptor Type F (PTPRF) (AID 2283213). An outline of the steps: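 Cell-free fluorescence enzyme assay with recombinant protein and substrate; product separated by electrophoretic mobility shift. Read 1 h after dosing, single 25 uM duplicate screen, then concentration-response up to 50 uM; loss of signal vs DMSO.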

Assay [3] deals with rabbit Imidazoline 2 Central (I2C), CKB (gene 100009085) (UniProt P00567). As to the kind of experiment: NVS_ENZ_rabI2C: NovaScreen (NVS) Enzymatic Assay for rabbit Imidazoline 2 Central (I2C) (AID 2283228). An outline of the steps:
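Rabbit brain membranes, cell-free; readout by filter-based scintillation counting 1.5 hours after dosing, loss of signal vs DMSO. Initial duplicate test at 25 uM, then concentration-response with 50 uM top concentration.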

The target in assay [4] is human Vascular Endothelial Growth Factor Receptor 1 (VEGFR1), FLT1 (gene 2321) (UniProt P17948). As to the kind of experiment: NVS_ENZ_hVEGFR1: NovaScreen (NVS) Enzymatic Assay for human Vascular Endothelial Growth Factor Receptor 1 (VEGFR1) (AID 2283226). An outline of the steps: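 Cell-free assay of recombinant human VEGFR1 kinase with substrate, measured 1 h after dosing; fluorescence with electrophoretic mobility-shift separation of substrate and product, referenced to DMSO; primary screen at 25 uM in duplicate, actives then run in concentration series.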

In assay [5] the target is Serine/threonine-protein phosphatase PP1-alpha catalytic subunit (Homo sapiens) (UniProt P62136). Nature of the assay: NVS_ENZ_hPPP1CA: NovaScreen (NVS) Enzymatic Assay for human Protein Phosphatase 1 Aatalytic subunit Alpha (PPP1CA) (AID 2283200). An outline of the steps: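 Recombinant enzyme activity read by fluorescence with electrophoretic mobility shift separating substrate from product, 1.33 h after dosing; loss of signal vs DMSO baseline. Primary screen in duplicate at 25 uM; actives retested in concentration-response up to 50 uM.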
Serine/threonine-protein phosphatase PP1-alpha catalytic subunit (Homo sapiens), sequence (P62136 whole entry, looked up): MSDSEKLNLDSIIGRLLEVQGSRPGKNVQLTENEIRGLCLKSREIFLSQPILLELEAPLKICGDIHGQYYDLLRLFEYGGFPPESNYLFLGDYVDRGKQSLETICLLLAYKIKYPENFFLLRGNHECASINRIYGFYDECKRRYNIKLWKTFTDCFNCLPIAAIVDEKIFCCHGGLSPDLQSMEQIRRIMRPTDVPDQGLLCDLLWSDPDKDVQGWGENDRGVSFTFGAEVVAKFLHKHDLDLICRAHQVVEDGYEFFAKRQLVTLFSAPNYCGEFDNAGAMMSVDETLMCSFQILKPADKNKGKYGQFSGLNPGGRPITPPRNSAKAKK

Assay [6] addresses Tyrosine-protein phosphatase non-receptor type 11 (Homo sapiens) (UniProt Q06124). As to the kind of experiment: NVS_ENZ_hPTPN11: NovaScreen (NVS) Enzymatic Assay for human Protein Tyrosine Phosphatase Non-receptor Type 11 (PTPN11) (AID 2283202). An outline of the steps:
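Recombinant human PTPN11 activity on a fluorescent substrate, with substrate/product separated by electrophoretic mobility shift; read 0.5 h after dosing, loss of signal vs DMSO. Duplicate 25 uM screen, then concentration-response up to 50 uM.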

In assay [7] the target is human SRC Proto-Oncogene, Non-receptor Tyrosine Kinase (SRC), SRC (gene 6714) (UniProt P12931). Nature of the assay: NVS_ENZ_hSRC: NovaScreen (NVS) Enzymatic Assay for human SRC Proto-Oncogene, Non-receptor Tyrosine Kinase (SRC) (AID 2283223). In short, it runs like this: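 Cell-free kinase activity assay with fluorescent substrate, product separated by electrophoretic mobility shift, read 1 h after dosing. Duplicate single point at 25 uM, then concentration-response up to 50 uM; loss of signal versus DMSO.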

In assay [8] the target is human Sirtuin 2 (SIRT2), SIRT2 (gene 22933) (UniProt Q8IXJ6). Nature of the assay: NVS_ENZ_hSIRT2: NovaScreen (NVS) Enzymatic Assay for human Sirtuin 2 (SIRT2) (AID 2283217). An outline of the steps: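 Cell-free recombinant human SIRT2, fluorescent substrate with product separated by electrophoretic mobility shift, 1 hr. Screened in duplicate at 25 uM; hits rerun singly in concentration-response up to 50 uM, relative to DMSO.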

For assay [9], the target named is human Sirtuin 3 (SIRT3), SIRT3 (gene 23410) (UniProt Q9NTG7). As to the kind of experiment: NVS_ENZ_hSIRT3: NovaScreen (NVS) Enzymatic Assay for human Sirtuin 3 (SIRT3) (AID 2283222). An outline of the steps: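 Cell-free enzyme assay with recombinant protein and fluorescent substrate, product separated by electrophoretic mobility shift; read 1 hour after dosing. Screened in duplicate at 25 uM, then singleton concentration-response up to 50 uM; loss of signal versus DMSO.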
human Sirtuin 3 (SIRT3), SIRT3 (gene 23410), sequence (Q9NTG7 whole entry, looked up): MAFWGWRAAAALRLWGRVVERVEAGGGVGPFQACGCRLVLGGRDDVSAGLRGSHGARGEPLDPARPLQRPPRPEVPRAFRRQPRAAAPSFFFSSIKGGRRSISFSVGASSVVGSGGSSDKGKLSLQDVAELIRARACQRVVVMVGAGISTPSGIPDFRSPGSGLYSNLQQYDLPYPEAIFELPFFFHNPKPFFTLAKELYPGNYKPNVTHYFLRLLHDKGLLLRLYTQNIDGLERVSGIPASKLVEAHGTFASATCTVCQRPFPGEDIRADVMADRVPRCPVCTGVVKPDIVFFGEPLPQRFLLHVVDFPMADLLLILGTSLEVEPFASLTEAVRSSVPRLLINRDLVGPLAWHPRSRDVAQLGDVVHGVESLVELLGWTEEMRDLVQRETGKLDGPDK

Assay [10] deals with human Protein Phosphatase, Mg2+/Mn2+ Dependent 1A (PPM1A), PPM1A (gene 5494) (UniProt P35813). As to the kind of experiment: NVS_ENZ_hPPM1A: NovaScreen (NVS) Enzymatic Assay for human Protein Phosphatase, Mg2+/Mn2+ Dependent 1A (PPM1A) (AID 2283198). In short, it runs like this:
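Cell-free recombinant PPM1A phosphatase assay with fluorescent substrate, read 1 h after dosing by electrophoretic mobility shift. Chemicals screened in duplicate at 25 uM, then in concentration-response up to 50 uM; loss of activity versus DMSO.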

Assay [11] addresses human Sirtuin 1 (SIRT1), SIRT1 (gene 23411) (UniProt Q96EB6). Nature of the assay: NVS_ENZ_hSIRT1: NovaScreen (NVS) Enzymatic Assay for human Sirtuin 1 (SIRT1) (AID 2283219). In short, it runs like this: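 Cell-free recombinant SIRT1 with a fluorescent substrate; substrate and product separated by electrophoretic mobility shift and read by fluorescence intensity, 1 h after dosing. Primary screen at 25 uM in duplicate; hits re-run in concentration-response up to 50 uM, relative to DMSO.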

The target in assay [12] is human Tropomyosin Receptor Kinase A (TRKA), NTRK1 (gene 4914) (UniProt P04629). As to the kind of experiment: NVS_ENZ_hTrkA: NovaScreen (NVS) Enzymatic Assay for human Tropomyosin Receptor Kinase A (TRKA) (AID 2283224). In short, it runs like this:
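Recombinant human TrkA activity read after 1 h by fluorescence with electrophoretic mobility shift separating substrate and product. Primary screen in duplicate at 25 uM; actives were rerun in concentration-response up to 50 uM. Loss of signal versus DMSO.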

For assay [13], the target named is Tyrosine-protein phosphatase non-receptor type 14 (Homo sapiens) (UniProt Q15678). As to the kind of experiment: NVS_ENZ_hPTPN14: NovaScreen (NVS) Enzymatic Assay for human Protein Tyrosine Phosphatase Non-receptor Type 14 (PTPN14) (AID 2283206). In short, it runs like this: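 Cell-free recombinant human PTPN14 with fluorescent substrate, read 0.5 h after dosing by fluorescence and electrophoretic mobility shift separating substrate from product. Primary screen at 25 uM in duplicate; hits run to 50 uM maximum; loss of signal versus DMSO.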
Tyrosine-protein phosphatase non-receptor type 14 (Homo sapiens), sequence (Q15678 whole entry, looked up): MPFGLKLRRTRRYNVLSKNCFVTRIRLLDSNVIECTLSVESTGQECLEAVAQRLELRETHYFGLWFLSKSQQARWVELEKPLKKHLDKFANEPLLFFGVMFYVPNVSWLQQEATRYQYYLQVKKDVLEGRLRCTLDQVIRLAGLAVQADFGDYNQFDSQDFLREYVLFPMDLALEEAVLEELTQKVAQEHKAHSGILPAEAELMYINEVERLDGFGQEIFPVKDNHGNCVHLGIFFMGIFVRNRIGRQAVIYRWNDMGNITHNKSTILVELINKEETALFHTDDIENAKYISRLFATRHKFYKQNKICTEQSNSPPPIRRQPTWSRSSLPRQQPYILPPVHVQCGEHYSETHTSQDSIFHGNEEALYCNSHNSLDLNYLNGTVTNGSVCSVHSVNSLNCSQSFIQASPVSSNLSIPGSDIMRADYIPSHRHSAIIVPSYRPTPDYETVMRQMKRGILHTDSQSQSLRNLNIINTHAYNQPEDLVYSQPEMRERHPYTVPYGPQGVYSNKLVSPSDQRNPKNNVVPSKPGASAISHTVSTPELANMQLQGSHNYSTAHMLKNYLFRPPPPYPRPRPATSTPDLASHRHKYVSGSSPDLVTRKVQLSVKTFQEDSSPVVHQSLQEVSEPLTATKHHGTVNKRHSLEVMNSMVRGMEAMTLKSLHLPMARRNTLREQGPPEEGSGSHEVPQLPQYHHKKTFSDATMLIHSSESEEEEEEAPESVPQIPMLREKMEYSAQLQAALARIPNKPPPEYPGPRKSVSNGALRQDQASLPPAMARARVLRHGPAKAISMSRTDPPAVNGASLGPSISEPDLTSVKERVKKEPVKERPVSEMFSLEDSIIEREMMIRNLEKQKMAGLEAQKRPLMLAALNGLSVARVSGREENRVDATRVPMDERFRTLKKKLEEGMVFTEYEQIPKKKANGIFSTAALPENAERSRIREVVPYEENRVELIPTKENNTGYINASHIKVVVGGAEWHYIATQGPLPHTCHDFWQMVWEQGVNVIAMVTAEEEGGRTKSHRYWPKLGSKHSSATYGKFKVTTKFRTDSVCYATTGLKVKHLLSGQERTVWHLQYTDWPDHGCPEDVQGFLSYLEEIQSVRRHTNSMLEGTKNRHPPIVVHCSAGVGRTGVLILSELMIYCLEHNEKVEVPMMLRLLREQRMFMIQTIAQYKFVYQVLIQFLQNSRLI

Assay [14] addresses human Protein Tyrosine Phosphatase Non-receptor Type 1 (PTPN1), PTPN1 (gene 5770) (UniProt P18031). Nature of the assay: NVS_ENZ_hPTPN1: NovaScreen (NVS) Enzymatic Assay for human Protein Tyrosine Phosphatase Non-receptor Type 1 (PTPN1) (AID 2283201). An outline of the steps:
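Cell-free fluorogenic-substrate activity assay on recombinant enzyme, read 1.33 h after dosing by fluorescence and electrophoretic mobility shift; loss of signal vs DMSO baseline. Primary screen in duplicate at 25 uM, hits then run in concentration-response up to 50 uM.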

In assay [15] the target is human Rho Associated Coiled-coil Containing Protein Kinase 1 (ROCK1), ROCK1 (gene 6093) (UniProt Q13464). As to the kind of experiment: NVS_ENZ_hROCK1: NovaScreen (NVS) Enzymatic Assay for human Rho Associated Coiled-coil Containing Protein Kinase 1 (ROCK1) (AID 2283214). In short, it runs like this:
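Cell-free recombinant human ROCK1 activity assay; fluorescent substrate and product separated by electrophoretic mobility shift, read 1 h after dosing. Screened in duplicate at 25 uM; loss of signal versus DMSO baseline scored as inhibition.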

The target in assay [16] is human Phosphoinositide 3-kinase alpha (PI3Ka), PIK3CA (gene 5290) (UniProt P42336). Nature of the assay: NVS_ENZ_hPI3Ka: NovaScreen (NVS) Enzymatic Assay for human Phosphoinositide 3-kinase alpha (PI3Ka) (AID 2283196). An outline of the steps: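 Recombinant human PI3Kα with fluorescent substrate, 1 h, product separated by electrophoretic mobility shift; 25 uM duplicate screen, hits (e.g., 30% inhibition) retested singly up to 50 uM; loss of signal vs DMSO.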
human Phosphoinositide 3-kinase alpha (PI3Ka), PIK3CA (gene 5290), sequence (P42336 whole entry, looked up): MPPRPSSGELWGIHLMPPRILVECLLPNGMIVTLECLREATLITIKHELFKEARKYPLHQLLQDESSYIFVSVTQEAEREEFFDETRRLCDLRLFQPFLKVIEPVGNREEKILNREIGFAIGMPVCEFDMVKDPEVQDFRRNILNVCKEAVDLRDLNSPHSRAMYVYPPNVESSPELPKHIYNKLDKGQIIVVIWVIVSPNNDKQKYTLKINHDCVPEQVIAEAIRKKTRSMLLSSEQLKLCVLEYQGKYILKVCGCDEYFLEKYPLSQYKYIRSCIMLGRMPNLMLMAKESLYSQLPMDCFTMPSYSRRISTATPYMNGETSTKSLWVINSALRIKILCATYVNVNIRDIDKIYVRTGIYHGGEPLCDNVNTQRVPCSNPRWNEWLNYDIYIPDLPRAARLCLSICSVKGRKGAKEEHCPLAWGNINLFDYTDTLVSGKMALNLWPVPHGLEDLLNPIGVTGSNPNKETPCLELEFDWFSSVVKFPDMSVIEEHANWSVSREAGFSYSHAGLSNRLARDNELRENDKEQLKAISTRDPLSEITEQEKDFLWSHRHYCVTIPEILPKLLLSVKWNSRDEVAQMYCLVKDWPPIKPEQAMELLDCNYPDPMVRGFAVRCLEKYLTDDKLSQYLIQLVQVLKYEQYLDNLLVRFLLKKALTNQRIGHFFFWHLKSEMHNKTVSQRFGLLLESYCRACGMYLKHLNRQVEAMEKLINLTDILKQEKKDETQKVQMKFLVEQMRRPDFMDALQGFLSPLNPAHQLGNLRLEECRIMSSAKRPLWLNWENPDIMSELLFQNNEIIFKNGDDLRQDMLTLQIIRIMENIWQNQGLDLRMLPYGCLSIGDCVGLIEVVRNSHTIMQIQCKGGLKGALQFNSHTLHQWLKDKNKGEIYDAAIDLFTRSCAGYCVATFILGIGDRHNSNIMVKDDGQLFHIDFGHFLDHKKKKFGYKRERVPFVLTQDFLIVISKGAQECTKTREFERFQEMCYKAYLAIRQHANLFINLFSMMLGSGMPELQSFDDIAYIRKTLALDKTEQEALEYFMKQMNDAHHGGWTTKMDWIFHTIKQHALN

Assay [17] addresses Tyrosine-protein phosphatase non-receptor type 12 (Homo sapiens) (UniProt Q05209). Nature of the assay: NVS_ENZ_hPTPN12: NovaScreen (NVS) Enzymatic Assay for human Protein Tyrosine Phosphatase Non-receptor Type 12 (PTPN12) (AID 2283204). In short, it runs like this: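 Single-concentration duplicates (25 uM) preceded singleton concentration-response up to 50 uM for chemicals passing threshold. Cell-free recombinant PTPN12 activity was read 1.33 h after dosing via fluorescence after mobility-shift separation; loss of signal versus DMSO.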

rabbit Imidazoline 2 Central (I2C), CKB (gene 100009085), sequence (P00567 whole entry, looked up): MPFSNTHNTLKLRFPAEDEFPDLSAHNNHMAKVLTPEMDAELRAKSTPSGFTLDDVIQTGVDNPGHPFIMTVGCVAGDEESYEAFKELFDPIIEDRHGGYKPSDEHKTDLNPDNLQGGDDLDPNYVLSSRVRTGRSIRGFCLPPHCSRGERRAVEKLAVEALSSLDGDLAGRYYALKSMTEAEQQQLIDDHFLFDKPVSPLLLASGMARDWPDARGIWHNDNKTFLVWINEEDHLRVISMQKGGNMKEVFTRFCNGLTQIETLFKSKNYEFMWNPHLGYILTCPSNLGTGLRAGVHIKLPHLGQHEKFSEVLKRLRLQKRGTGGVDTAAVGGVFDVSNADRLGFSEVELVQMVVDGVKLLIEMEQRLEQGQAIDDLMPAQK
human Sirtuin 1 (SIRT1), SIRT1 (gene 23411), sequence (Q96EB6 whole entry, looked up): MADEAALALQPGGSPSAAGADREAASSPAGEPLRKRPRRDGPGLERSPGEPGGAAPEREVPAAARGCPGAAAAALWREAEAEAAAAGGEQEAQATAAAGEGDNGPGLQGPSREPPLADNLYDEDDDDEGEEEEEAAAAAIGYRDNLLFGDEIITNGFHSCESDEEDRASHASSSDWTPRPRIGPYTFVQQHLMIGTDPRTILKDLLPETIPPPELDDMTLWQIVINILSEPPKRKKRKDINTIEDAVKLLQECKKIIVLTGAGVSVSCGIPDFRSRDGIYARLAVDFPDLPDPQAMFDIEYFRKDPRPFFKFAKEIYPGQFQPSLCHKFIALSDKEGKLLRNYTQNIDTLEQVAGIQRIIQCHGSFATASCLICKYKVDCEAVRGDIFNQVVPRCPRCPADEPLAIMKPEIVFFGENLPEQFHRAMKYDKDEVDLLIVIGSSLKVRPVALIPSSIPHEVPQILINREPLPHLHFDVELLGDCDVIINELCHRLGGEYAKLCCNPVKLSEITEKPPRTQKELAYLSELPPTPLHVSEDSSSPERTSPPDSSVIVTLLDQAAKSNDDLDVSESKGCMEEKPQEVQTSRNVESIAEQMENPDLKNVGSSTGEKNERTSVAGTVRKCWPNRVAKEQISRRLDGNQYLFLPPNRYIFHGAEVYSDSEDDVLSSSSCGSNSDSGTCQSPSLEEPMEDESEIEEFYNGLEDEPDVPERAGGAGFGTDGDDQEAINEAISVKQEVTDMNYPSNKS
Tyrosine-protein phosphatase non-receptor type 11 (Homo sapiens), sequence (Q06124 whole entry, looked up): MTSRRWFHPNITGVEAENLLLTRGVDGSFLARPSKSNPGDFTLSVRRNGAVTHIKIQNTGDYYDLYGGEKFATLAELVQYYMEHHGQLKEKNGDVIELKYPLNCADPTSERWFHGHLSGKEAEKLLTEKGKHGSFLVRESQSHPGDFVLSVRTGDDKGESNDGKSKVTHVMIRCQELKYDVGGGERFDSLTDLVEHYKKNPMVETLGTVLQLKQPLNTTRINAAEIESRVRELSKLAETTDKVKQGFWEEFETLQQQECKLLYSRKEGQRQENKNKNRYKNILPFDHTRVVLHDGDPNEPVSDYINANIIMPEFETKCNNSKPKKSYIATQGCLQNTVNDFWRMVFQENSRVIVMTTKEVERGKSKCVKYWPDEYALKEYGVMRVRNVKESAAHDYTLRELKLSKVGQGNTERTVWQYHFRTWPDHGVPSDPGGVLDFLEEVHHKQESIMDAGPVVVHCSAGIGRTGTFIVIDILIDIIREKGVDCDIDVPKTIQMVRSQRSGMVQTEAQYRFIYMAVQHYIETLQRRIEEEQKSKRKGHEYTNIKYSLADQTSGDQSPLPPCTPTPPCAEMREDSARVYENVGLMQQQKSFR

As usually defined, the AC50 is the concentration giving half of the maximal activity seen. Consider `Clc1cc(Cl)c2c(c1)N=C1CCCCCN1C2`, for which the outcome in [1] and in assay [2] was inactive. Besides, the AC50 in assay [3] was 6.89 µM (active).
`Cc1cc2c(cc1C(F)(F)F)N(C(=O)Nc1ccc(Oc3cccnc3C)nc1)CC2`: the molecule was called inactive in assay [4].
With `CCOC(=O)O[C@H](C)OC(=O)c1ccc2c(c1)cc(C(=O)NC1CCN(C(C)C)CC1)n2Cc1cc(-c2ccc(Cl)s2)on1`, the AC50 in assay [5] is 18.6 µM (active).
`c1ccc2ccccc2c1`: the molecule was called inactive in assay [5], in [6] and in assay [7].
Take `NC(=O)c1nc(-c2cccc(-c3cc(F)ccc3OCC(F)(F)C(F)(F)F)c2)n[nH]1`: the result in assay [8] and in assay [9] was inactive.
For the molecule `CCCCCCCCCC(=O)O`, the call in [10], in assay [1], in [11] and in assay [12] was inactive.
As to `Cc1occc1C(=O)Nc1ccc(C(=O)N2CCC(F)(F)/C(=C\C(=O)N3CCC(N4CCCCC4)CC3)c3ccccc32)cc1`, the molecule was classed as inactive in assay [9].
As for `Oc1ccc2ccccc2c1`, the call in [13] and in [11] was inactive.
On to `CN(C)c1ccc(C(=C2C=CC(=[N+](C)C)C=C2)c2ccc(N(C)C)cc2)cc1`, for which, in assay [3], the result was inactive.
For the molecule `Cc1oc2c(NC(=O)c3c(Cl)cccc3Cl)cccc2c1C(C)(C)O`, the result in assay [9] and in [3] was inactive.
For `CN1C(=O)N(c2ccccc2Br)Cc2cnc(Nc3ccc4c(c3)OCC(CO)O4)nc21` (centres undefined), the outcome in assay [14], in assay [13], in [2] and in assay [11] was inactive. In addition, the AC50 was 0.00229 µM (active) in assay [7] and 0.493 µM (active) in assay [12].
Consider `CC[C@@H]1C[C@H](N(Cc2cc(C(F)(F)F)cc(C(F)(F)F)c2)C(C)=O)c2cc(C(F)(F)F)ccc2N1C(=O)OC(C)C`, for which the outcome in [14] was inactive.
As to `O=C1CCC(C2CCCCC2)CC1`, in assay [6], the outcome was inactive.
With `NCc1cccc(C2CCN(C(=O)c3ccc(C#Cc4ccccc4F)o3)CC2)c1`, the AC50 in [3] is 7.1 µM (active).
`COc1cc(C(=O)NC2CCN(C)CC2)ccc1Nc1ncc2c(n1)N(C1CCCC1)CC(F)(F)C(=O)N2C`: the call in assay [13], in [15] and in assay [8] was inactive.
Consider `CC/C(=C(/CC)c1ccc(O)cc1)c1ccc(O)cc1`, for which the concentration at half-maximal activity (AC50) in [16] was 40 µM (active) and 17.3 µM (active) and 27.8 µM (active). The outcome in [6], in assay [17], in [13] and in [1] was inactive.
Consider `CCCCCCCCOC(=O)c1cc(O)c(O)c(O)c1`, for which the call in assay [16] was inactive.
For the molecule `CC[C@H](NC(=O)c1cc(F)ccc1NS(=O)(=O)c1cccc2cccnc12)c1ccccc1`, the outcome in assay [5] was inactive.
